For test [1], the target named is T1, 3-phosphoinositide-dependent protein kinase 1 (Homo sapiens) (UniProt O15530).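 Also: values are mean inhibition of PDK1.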
T1 sequence (whole entry): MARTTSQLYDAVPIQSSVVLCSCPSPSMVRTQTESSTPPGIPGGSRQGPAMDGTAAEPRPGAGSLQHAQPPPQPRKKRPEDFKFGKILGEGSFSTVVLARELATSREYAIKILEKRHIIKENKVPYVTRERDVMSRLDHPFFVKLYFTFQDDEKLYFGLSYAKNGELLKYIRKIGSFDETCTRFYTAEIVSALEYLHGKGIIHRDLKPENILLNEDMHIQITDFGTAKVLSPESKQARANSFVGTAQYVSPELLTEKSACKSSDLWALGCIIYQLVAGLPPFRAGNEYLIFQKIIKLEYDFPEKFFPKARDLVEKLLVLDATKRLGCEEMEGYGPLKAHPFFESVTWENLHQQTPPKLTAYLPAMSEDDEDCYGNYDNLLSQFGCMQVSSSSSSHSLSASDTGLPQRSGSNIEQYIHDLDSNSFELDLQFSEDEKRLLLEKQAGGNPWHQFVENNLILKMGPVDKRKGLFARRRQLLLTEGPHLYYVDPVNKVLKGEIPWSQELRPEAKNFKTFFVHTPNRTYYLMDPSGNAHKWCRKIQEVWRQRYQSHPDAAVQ
The conditions noted are these: at 0.1 µM.

In test [2] the target is cAMP-dependent protein kinase catalytic subunit alpha (Homo sapiens) (UniProt P17612). The conditions noted are these: at 0.1 µM.
The target is the same in test [3]. As to conditions: at 1 µM.
The target of test [4] is Protein kinase C alpha type (Homo sapiens) (UniProt P17252). As to conditions: at 0.1 µM.
The target is the same in test [5]. As to conditions: at 1 µM.
In test [6] the target is Protein kinase C beta type (Homo sapiens) (UniProt P05771). As to conditions: at 0.1 µM.
Protein kinase C beta type (Homo sapiens), sequence (P05771 2-671 limits assumed): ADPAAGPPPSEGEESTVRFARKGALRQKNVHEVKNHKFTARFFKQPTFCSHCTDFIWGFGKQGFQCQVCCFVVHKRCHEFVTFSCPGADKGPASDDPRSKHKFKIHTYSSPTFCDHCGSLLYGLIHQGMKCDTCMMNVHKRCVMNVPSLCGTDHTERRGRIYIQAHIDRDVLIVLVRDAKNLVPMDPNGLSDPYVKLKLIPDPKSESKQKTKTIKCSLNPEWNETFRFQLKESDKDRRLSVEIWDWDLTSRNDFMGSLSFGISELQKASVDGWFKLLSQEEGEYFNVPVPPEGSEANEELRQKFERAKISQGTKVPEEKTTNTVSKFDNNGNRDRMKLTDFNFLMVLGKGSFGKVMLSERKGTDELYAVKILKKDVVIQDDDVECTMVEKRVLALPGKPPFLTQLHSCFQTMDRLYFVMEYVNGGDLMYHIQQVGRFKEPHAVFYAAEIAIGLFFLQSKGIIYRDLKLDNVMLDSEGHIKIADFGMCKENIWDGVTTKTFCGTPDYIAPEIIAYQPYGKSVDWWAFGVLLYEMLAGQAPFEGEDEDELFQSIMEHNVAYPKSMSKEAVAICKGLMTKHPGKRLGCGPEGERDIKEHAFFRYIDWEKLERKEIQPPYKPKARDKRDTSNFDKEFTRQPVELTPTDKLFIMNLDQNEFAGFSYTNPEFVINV
The target is the same in test [7]. The conditions noted are these: at 1 µM.
In test [8] the target is Protein kinase C eta type (Homo sapiens) (UniProt P24723). The conditions noted are these: at 0.1 µM.
Protein kinase C eta type (Homo sapiens), sequence (P24723 whole entry): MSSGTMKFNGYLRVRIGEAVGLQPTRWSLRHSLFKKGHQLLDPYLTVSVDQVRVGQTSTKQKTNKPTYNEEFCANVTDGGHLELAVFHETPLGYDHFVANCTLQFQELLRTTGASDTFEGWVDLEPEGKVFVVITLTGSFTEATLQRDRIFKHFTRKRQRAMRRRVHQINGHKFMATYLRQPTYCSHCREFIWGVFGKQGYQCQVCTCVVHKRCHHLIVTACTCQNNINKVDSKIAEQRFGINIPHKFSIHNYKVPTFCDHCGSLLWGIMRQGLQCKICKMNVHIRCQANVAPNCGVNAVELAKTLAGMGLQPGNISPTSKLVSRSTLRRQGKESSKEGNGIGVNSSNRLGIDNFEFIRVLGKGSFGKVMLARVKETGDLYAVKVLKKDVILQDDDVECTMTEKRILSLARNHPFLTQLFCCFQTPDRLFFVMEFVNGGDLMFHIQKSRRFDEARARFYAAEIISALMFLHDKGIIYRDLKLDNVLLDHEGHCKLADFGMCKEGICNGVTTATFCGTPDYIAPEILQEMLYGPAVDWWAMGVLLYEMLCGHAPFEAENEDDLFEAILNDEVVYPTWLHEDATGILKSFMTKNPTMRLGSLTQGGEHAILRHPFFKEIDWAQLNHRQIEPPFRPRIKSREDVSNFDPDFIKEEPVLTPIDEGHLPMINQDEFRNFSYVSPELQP
The target is the same in test [9]. As to conditions: at 1 µM.
For test [10], the target named is Protein kinase C gamma type (Homo sapiens) (UniProt P05129). As to conditions: at 0.1 µM.
For test [11] the target is unchanged. The conditions noted are these: at 1 µM.
The target of test [12] is T2, Protein kinase C iota type (Homo sapiens) (UniProt P41743).
T2 sequence (whole entry): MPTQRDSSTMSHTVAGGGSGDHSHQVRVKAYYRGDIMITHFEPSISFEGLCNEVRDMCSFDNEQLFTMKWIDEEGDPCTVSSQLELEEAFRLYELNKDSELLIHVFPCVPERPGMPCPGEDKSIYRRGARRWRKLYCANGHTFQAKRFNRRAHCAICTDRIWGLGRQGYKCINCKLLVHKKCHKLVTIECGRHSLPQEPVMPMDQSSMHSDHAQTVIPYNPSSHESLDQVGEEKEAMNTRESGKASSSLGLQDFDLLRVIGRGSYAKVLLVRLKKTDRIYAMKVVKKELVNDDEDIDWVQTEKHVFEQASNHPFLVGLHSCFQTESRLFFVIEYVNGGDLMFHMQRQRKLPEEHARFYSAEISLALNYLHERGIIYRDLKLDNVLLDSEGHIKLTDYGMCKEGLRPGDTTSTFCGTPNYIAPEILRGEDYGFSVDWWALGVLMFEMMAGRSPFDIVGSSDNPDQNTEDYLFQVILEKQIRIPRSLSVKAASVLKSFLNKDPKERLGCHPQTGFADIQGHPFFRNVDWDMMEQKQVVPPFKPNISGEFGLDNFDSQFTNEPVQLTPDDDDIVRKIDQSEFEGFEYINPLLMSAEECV
As to conditions: at 0.1 µM.

For test [13], the target named is T2, Protein kinase C iota type (Homo sapiens). As to conditions: at 1 µM.
Test [14] deals with Protein kinase C theta type (Homo sapiens) (UniProt Q04759). The conditions noted are these: at 0.1 µM.
Protein kinase C theta type (Homo sapiens), sequence (Q04759 whole entry, looked up): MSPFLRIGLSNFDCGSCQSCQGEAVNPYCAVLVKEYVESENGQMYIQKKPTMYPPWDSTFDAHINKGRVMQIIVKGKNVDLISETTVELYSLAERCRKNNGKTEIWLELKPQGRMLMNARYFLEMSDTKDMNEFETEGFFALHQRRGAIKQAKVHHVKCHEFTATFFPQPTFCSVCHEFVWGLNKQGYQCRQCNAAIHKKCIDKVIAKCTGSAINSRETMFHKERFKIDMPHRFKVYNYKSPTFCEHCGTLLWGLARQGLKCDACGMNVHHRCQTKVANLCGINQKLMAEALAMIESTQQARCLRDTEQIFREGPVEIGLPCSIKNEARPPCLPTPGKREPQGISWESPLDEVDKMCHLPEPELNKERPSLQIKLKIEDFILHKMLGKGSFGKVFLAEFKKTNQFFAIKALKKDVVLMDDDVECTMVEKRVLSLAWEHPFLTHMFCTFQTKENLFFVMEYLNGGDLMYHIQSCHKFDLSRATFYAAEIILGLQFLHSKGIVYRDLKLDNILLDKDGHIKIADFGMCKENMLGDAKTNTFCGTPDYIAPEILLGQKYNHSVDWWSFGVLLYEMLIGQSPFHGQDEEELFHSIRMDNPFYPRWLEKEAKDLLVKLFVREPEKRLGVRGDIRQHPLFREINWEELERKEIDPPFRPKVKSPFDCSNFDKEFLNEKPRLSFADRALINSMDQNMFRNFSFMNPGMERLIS
Test [15] has the same target. The conditions noted are these: at 1 µM.
Test [16] has as its target Protein kinase C beta type (Homo sapiens) (UniProt P05771). The conditions noted are these: at 0.1 µM. The source holds these as a separate data set.
The target is the same in test [17]. As to conditions: at 1 µM. This is another data set of the same source.
In test [18] the target is T3, Serine/threonine-protein kinase D1 (Homo sapiens) (UniProt Q15139).
T3 sequence (whole entry): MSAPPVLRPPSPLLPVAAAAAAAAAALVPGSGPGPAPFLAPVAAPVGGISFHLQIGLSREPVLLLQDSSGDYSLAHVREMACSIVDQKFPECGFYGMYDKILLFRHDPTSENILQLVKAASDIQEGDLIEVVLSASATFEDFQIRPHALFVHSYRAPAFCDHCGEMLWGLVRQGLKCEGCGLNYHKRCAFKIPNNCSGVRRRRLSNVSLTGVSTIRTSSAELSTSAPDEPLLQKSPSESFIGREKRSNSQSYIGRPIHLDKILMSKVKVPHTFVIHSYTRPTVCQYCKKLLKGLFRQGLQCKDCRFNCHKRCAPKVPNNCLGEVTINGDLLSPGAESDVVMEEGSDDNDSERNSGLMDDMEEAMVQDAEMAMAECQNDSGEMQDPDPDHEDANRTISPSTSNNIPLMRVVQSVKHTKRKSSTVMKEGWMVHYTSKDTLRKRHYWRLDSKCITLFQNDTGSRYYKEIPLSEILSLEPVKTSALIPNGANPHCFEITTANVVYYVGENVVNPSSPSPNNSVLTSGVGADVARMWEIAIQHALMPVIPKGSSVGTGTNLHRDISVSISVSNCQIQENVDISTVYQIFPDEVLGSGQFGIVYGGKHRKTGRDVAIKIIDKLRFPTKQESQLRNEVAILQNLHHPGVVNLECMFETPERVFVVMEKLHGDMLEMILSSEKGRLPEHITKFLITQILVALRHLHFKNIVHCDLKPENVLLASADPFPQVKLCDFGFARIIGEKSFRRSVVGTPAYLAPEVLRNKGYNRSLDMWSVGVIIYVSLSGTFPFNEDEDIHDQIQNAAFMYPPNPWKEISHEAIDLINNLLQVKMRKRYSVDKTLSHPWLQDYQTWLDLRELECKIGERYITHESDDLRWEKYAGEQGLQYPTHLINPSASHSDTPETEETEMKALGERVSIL
The conditions noted are these: at 0.1 µM.

In test [19] the target is T3, Serine/threonine-protein kinase D1 (Homo sapiens). As to conditions: at 1 µM.
For test [20], the target named is T4, Serine/threonine-protein kinase D2 (Homo sapiens) (UniProt Q9BZL6).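 Also: reported percent inhibition values are means, part of the GSK PKIS kinase panel screen.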
T4 sequence (whole entry): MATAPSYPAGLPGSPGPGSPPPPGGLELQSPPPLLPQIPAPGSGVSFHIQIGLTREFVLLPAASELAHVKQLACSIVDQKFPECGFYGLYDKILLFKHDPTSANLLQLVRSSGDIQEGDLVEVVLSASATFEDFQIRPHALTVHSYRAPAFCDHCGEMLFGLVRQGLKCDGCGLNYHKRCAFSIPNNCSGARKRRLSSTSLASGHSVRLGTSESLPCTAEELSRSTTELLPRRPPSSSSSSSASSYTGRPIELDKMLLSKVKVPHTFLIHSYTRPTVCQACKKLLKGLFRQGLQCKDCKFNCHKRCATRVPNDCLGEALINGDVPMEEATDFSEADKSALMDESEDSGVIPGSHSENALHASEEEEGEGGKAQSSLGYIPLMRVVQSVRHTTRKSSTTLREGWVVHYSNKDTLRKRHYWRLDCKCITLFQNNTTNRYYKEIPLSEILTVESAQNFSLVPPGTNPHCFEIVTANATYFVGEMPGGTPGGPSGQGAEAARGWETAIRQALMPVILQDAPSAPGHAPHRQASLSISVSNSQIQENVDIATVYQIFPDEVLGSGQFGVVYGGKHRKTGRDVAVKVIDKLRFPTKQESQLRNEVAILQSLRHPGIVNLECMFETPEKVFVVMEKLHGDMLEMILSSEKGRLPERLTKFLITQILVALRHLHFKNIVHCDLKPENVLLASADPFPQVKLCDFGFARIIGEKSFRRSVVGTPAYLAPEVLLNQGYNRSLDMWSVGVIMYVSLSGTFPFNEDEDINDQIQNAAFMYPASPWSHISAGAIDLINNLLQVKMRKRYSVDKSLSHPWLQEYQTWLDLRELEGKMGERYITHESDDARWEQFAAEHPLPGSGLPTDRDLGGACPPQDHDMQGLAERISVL
The conditions noted are these: at 0.1 µM.

Here are results for seven molecules from ChEMBL document CHEMBL1961873, “Compounds: GSK PKIS; Assays: Nanosyn kinase panel” (2012).

`Cc1cccc(Nc2ncc(-c3ccccc3)o2)c1`: the inhibition in test [1] stood at 1.5%; in test [2] it was 12.6%; in test [3] it was 13.8%; in test [4], 0.24%; in [5], 3.41%; in test [6], 3.52%. The inhibition was 5.79% in test [7]; 2.87% in [8]; 0.87% in [9]; 3.99% in test [10]; 7.25% in [11]; 1.43% in [12]. Moreover, the inhibition in test [13] was determined as 2.2%; in test [14], 4.9%; in [15] it was 6.83%; in test [16], 2.39%; in test [17], 7.38%; in test [18] it was 3.07%. In addition, the inhibition in [19] was 5.44%; in test [20], 3.21%.

In the case of `CN(C)CCOc1ccc(-c2nc(-c3ccncc3)c(-c3ccc4c(c3)CC/C4=N\O)[nH]2)cc1`, the inhibition in [1] worked out at 0.77%; in test [2] it was 1.46%; in [3], 4.29%; in test [4] it was 0.58%; in test [5] it was 1.61%; in test [6], 1.27%. The inhibition worked out at 11.9% in [7]; 1.48% in test [8]; 3.32% in test [9]; 1.85% in test [10]; 3.66% in test [11]; 3.25% in test [12]. Besides, the inhibition in test [13] was found to be 3.37%; in test [14], 2.07%; in [15], 2.93%; in test [16], 0.36%; in [17], 3.35%; in test [18] it was 3.26%. The inhibition worked out at 6.18% in test [19] and 2.55% in [20].

With `CCn1c(-c2nonc2N)nc2ccccc21`, the inhibition in test [1] is 2.81%; in test [2], 3.16%; in test [3], 18.5%; in test [4], 0.44%; in [5], 5.52%; in [6] it was 12.7%. Besides, the inhibition in test [7] is 46.5%; in test [8] it was 20.8%; in test [9] it was 67.6%; in test [10] it was 3.92%; in test [11], 4.67%; in test [12] it was 1.65%. The inhibition in [13] came to 6.6%; in test [14] it was 1.58%; in [15] it was 6.38%; in test [16], 0.96%; in [17], 7.2%; in test [18], 2.23%. Moreover, the inhibition in test [19] amounted to 5.47%; in test [20], 2.41%.

On to `Fc1ccc(-c2cc(-c3c[nH]nc3-c3ccccn3)ccn2)cc1`, for which the inhibition in test [1] was determined as 0.78%; in [2], 1.9%; in [3], 2.54%; in [4], 0.45%; in test [5], 0.88%; in [6] it was 1.93%. Besides, the inhibition in test [7] was 3.1%; in [8], 4.28%; in test [9] it was 6.6%; in test [10], -0.18%; in test [11], 1.87%; in test [12] it was 2.53%. Besides, the inhibition stood at 0.58% in test [13]; 3.15% in [14]; 5.06% in test [15]; 1.48% in [16]; 1.07% in test [17]; 4.79% in test [18]. In addition, the inhibition was 26.9% in [19] and 6.43% in [20].

Turning to `COc1cc(/C=N/Nc2ncnc3[nH]ncc23)ccc1O`, the inhibition in test [1] was 2.95%; in [2] it was 1.43%; in [3], 5.96%; in test [4], 0.03%; in [5], 3.59%; in [6], -0.06%. For the same molecule, the inhibition in [7] was 4.56%; in [8], 0.97%; in [9], 7.35%; in test [10] it was 2.16%; in test [11] it was 8.27%; in test [12], 2.83%. Also, the inhibition in test [13] amounted to 2.53%; in [14], 2.3%; in test [15], 4.29%; in test [16] it was 0.58%; in test [17] it was 4.16%; in [18] it was 2.99%. The results for the inhibition in test [19] and in test [20] were 4.19% and 2.81%, respectively.

On to `CNC(=O)c1cc(-c2ccc(F)cc2)cc(-c2ccc(S(=O)(=O)N3CCCC3)cc2)c1N`, for which the inhibition in test [1] was 1.46%; in test [2] it was 0.9%; in test [3], 0.32%; in [4], 0.46%; in test [5], 1.02%; in [6], -0.39%. The inhibition in test [7] stood at 0.24%; in [8], 3.68%; in test [9], 1.41%; in [10] it was 2.34%; in [11] it was 2.53%; in test [12] it was 1.11%. In addition, the inhibition is 1.04% in test [13]; 0.84% in test [14]; 1.4% in test [15]; -0.56% in test [16]; 1.04% in test [17]; 3.87% in test [18]. For the same molecule, the inhibition in [19] amounted to 4.98%; in [20], 2.4%.

In the case of `FC(F)(F)c1cccc(-c2nn3ncccc3c2-c2ccnc(Nc3ccc4c(c3)OCCO4)n2)c1`, the inhibition in [1] worked out at 0.71%; in test [2], 1.01%; in [3], 2.39%; in [4], 0.53%; in [5] it was 1.32%; in test [6] it was 0.07%. Also, the inhibition was -2.34% in test [7]; 2.1% in test [8]; 1.3% in test [9]; 0.03% in test [10]; 2.4% in test [11]; -1.47% in [12]. In addition, the inhibition in test [13] was 2.18%; in test [14], 0.59%; in [15] it was -0.24%; in test [16], 0.37%; in [17], 0.77%; in [18] it was 3.4%. Besides, the inhibition was determined as 33.6% in test [19] and 5.98% in [20].
